# Bioassay records (PubChem)
# TNF necrop inh – inhibitors of TNF-alpha triggered necroptosis, primary screen, cell-based, Jurkat FADD-/-, single concentration; activation (protection from cell death), % at 10 µM; AID 463075, 2010; Jurkat FADD-/- TNF necroptosis rescue, ATP luminescence, 24 h; 0 = TNF only, 100 = no-TNF cells; actives 0.068% (n = 220,000);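 active means activation, meaning protection from cell death, of at least 50% relative to plate controls; inactive means activation below 50%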;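 further: necroptosis triggered by 40 ng/mL TNF-alpha added together with compound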
# L929 necroptosis – inhibitors of zVAD-triggered necroptosis, primary screen, L929 cells; L929 zVAD necroptosis rescue, ATP luminescence, 24 h; with zVAD 60 µM; actives 0.38% (n = 220,000); viability rescue, % at 10 µM; AID 1377, 2008;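 active means activation, scaled between plate controls, above about 75%, limit read from the data; inactive means activation under that limit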;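 further: 0% = zVAD with DMSO and 100% = DMSO alone without zVAD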
# Wee1 degr inh – Wee1 degradation inhibitors, primary screen, cell-based, HeLa, Wee1K328M-luciferase, luminescence; reporter increase, % at 5 µM; HeLa Luc-Wee1K328M stability; 100% = proteasome inhibitor MG132 effect; AID 1321, 2008; actives 1.2% (n = 220,000);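 active means activation above the mean of all tested compounds plus 3 SD, set per screening run, cut at about 8.8% in these data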;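 further: cells exposed to compound for 20 h before luminescence read; 0% = DMSO alone and 100% = MG132 at 30 µM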
# Target sequence (P30291 whole entry K328M): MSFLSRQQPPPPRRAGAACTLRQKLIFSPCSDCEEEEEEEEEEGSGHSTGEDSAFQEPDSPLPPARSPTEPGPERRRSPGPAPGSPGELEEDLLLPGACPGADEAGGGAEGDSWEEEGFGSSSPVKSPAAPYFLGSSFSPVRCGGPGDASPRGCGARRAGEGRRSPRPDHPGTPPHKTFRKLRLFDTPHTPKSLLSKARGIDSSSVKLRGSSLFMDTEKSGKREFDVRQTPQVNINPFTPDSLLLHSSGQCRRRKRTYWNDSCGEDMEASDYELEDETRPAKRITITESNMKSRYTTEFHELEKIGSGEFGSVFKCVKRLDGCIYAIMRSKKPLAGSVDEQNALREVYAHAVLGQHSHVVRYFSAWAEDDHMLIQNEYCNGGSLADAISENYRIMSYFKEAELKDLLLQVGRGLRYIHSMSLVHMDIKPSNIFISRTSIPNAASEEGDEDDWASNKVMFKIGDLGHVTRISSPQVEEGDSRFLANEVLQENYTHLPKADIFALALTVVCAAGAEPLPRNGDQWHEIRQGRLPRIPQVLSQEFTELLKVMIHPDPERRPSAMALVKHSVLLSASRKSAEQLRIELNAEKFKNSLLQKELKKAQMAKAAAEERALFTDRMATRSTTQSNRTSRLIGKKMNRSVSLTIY
# HSV replic up – enhancers of HSV replication in host cells, fold increase, host cell viability; HSV replication augmentation in cells; maximum fold increase; actives 0.005% (n = 220,000); AID 1956, 2009; in the data active means maximum fold increase above about 1.5; tested in PC3 cells
# V-ATPase pHluor – regulators of yeast V-ATPase proton pumping, primary screen, pHLuorin cytosolic pH fluorescence | response, % at 10 µM | S. cerevisiae | actives 0.37% (n = 350,000) | AID 504577, 2011; in the data active means response mostly above about 7.3%, no sharp cut-off; inactive means mostly below about 5.4%; further: actives read high
# * = called active by the depositor; i = inactive; ? = inconclusive; · = not tested or not shown. The list is not random: actives were taken first. Their share in the collection is about 1.4%.
SMILES,TNF necrop inh,L929 necroptosis,Wee1 degr inh,HSV replic up,V-ATPase pHluor
CN1C2CCC1CC(NC(=O)CSc1ccc(C(C)(C)C)cc1)C2 (stereo not drawn),0,-1,9.6*,i,-2
COc1ccccc1NC1CCCCC1NS(=O)(=O)c1ccc(C)cc1 (stereo not drawn),·,·,·,·,-1
COc1ccc(CC2(CO)CCN(Cc3cccc(OC)c3OC)CC2)cc1,2,-1,0,i,15*
Cc1cccc(N(C)C(=O)CCS(=O)(=O)c2cc3c(cc2Cl)NC(=O)CO3)c1,·,·,·,·,1
CN(C(=O)COC(=O)c1ccc2c(c1)OCO2)C1CCS(=O)(=O)C1 (stereo not drawn),0,0,-3,i,23*
Cc1cc(C)c(S(=O)(=O)N2CCc3ccccc32)c(C)c1,·,·,·,·,0
COc1ccc(COc2cc(-c3cccc(OC)c3)nc3ccc(N)cc23)cc1,-17,-1,9.5*,i,3
O=C(O)CCNS(=O)(=O)c1ccc2c(c1)OCCCO2,0,-2,9.8*,i,-1
C=C(C)CSc1nnc2n(Cc3ccccc3)c(=O)c3c4c(sc3n12)CCC4,51*,2,0,·,-1
COc1cccc(-n2cc(CNCc3cn(C)nc3-c3ccccc3F)cn2)c1,1,1,5,i,14*
CCc1ccc(NC(=O)c2ccc3nc(N)sc3c2)cc1,-2,3,2,i,0
O=C(COc1ccccc1)NCC(c1ccco1)N1CCN(c2ccccc2)CC1 (stereo not drawn),·,·,·,·,3
c1ccc(CNc2ncnc3nc[nH]c23)nc1,0,1,0,i,-1
O=C(NNc1c(Cl)cccc1Cl)C1CCC1,75*,6,-2,i,0
O=C(NCc1ccc(C(=O)O)cc1)OCc1ccccc1,0,1,-4,i,0
O=c1c2ccccc2c(/C=N/NS(=O)(=O)c2ccccc2)c(O)n1-c1ccccn1,-1,0,-3,?,-2
CC1C/C(=C/c2ccccn2)C(=O)/C(=C/c2ccccn2)C1 (stereo not drawn),-15,32,9.9*,i,0
CC1=NNC(=O)c2ccccc2O1,-1,0,0,i,7
Oc1ccc(/C=N/Nc2ccc(C(F)(F)F)cn2)c(O)c1,·,·,·,·,-4
CCn1cc(C(=O)NCCc2ccccc2)c(=O)c2cc(S(=O)(=O)N3CCCC3)ccc21,3,0,9.4*,·,1
O=[N+]([O-])c1ccc(S(=O)Cc2ccccc2)c([N+](=O)[O-])c1 (stereo not drawn),·,·,·,·,22*
CCN(CC(=O)Nc1ccc(OC)cc1)CC(=O)N1CC(=O)Nc2ccccc21,·,·,·,·,-1
N#Cc1c(F)cccc1NCc1cccs1,0,0,-2,i,0
O=C(Nc1nccs1)c1ccc(S(=O)(=O)c2ccccc2)cc1,7,1,0,i,2
CCN(C(=O)COC(=O)c1cc(-c2ccccc2)nn1-c1ccccc1)C1CCS(=O)(=O)C1 (stereo not drawn),2,2,10*,i,-1
SMILES,TNF necrop inh,L929 necroptosis,Wee1 degr inh,HSV replic up,V-ATPase pHluor
CCOn1c(SCC)nc2ccccc2c1=O,-1,0,2,i,4
CC(C)[C@H](NC(=O)c1ccccc1F)C(=O)OCC(=O)NC1CC1,·,·,·,·,20*
COc1ccc(NC(=O)c2ccc(S(=O)(=O)N3CCCCC3)cc2)c(OC)c1,·,·,·,·,-3
O=C(O)CC(=O)Nc1ccc(Oc2ccc(C(F)(F)F)cn2)c(Cl)c1,0,3,9.2*,·,7
CN(C)S(=O)(=O)c1cccc(NC(=O)COC(=O)c2cccc(S(=O)(=O)N3CCc4ccccc4C3)c2)c1,1,1,11*,i,-4
CC(C)c1ccc(/C=N/NC(=O)c2nnn(-c3nonc3N)c2CSC2=NCCS2)cc1,3,40,4,i,1
O=C(NCC1CCCO1)C1CC(=O)N(c2ccc(Cl)cc2)C1 (stereo not drawn),·,·,·,·,-5
O=C(O)c1cccc(COc2ccccc2Cl)c1,·,·,·,i,5
Cc1ccc(C(=O)Nc2cccc(C(F)(F)F)c2)cc1Nc1cncnc1,·,·,·,·,-3
